Data: PubChem BioAssay (EPA / NIEHS)
Records with an inconclusive call do not appear. The source holds several records for some structures; these can differ, active in one and inactive in another. Calls of active or inactive are those of the source. Rule for the calls, unless noted: active = hit-call score of the fitted dose curve at least 0.9, where 1 is the maximum; inconclusive = response in the unintended direction; inactive = score below 0.9.

What was measured:
[1] = CCTE_Mundy_HCI_Cortical_Synap_Neur_Matur_CellBodySpotCount: CCTE's Synaptogenesis and Neurite Maturation Assay in rat cortical cells for Cell Body Spot Count, Mundy Lab (AID 2284223; active = hit-call score of the fitted dose curve at least 0.9, where 1 is the maximum; inactive = score below 0.9)
Summary of the method: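 Rat cortical neurons; AraC @ DIV 5; dose + media change DIV 7; fix DIV 12; anti-MAP2/anti-synaptophysin IF, Hoechst; HCI count of soma synaptophysin puncta/neuron; DMSO = negative control.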

[2] = CCTE_Mundy_HCI_Cortical_NOG_NeuronCount: CCTE's Neurite Outgrowth Assay in rat cortical cells for Neuron Count, Mundy Lab (AID 2284236);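 note: neurons counted by imaging betaIII-tubulin and Hoechst stained cortical cells; cells exposed to compound for about 48 hours before fixation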
Summary of the method: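 Read-out: neuron number by high-content imaging of betaIII-tubulin (Alexa Fluor-488) and Hoechst-labelled rat primary cortical cells.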

[3] = CCTE_Mundy_HCI_Cortical_Synap_Neur_Matur_NeuronCount: CCTE's Synaptogenesis and Neurite Maturation Assay in rat cortical cells for Neuron Count, Mundy Lab (AID 2284242);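 note: hits reduce neuron count versus DMSO baseline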
Summary of the method: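 Neuron counts come from automated high-content imaging of Hoechst nuclei and MAP2/synaptophysin immunostaining at DIV 12, with loss of signal judged against DMSO. Cultures of rat cortical cells had glial growth arrested by AraC at DIV 5; chemical exposure began DIV 7.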

[4] = IUF_NPC2c_oligodendrocyte_migration_120hr: Leibniz Research Institute for Environmental Medicine (IUF) 120-hour Neural Progenitor Cell Migration Assay for Oligodendrocyte Migration (NPC2c) (AID 2284297; active = hit-call score of the fitted dose curve at least 0.9, where 1 is the maximum; inactive = score below 0.9)
Summary of the method: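 Read-out is the mean distance of O4-positive oligodendrocytes from the sphere core edge at 120 h, normalized to radial glia migration and fitted in the gain direction against DMSO. Spheres of primary human neural progenitors differentiated on laminin under continuous compound exposure.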

[5] = IUF_NPC2a_radial_glia_migration_120hr: Leibniz Research Institute for Environmental Medicine (IUF) 120-hour Neural Progenitor Cell Migration Assay for Radial Glia Migration (NPC2a) (AID 2284298; active = hit-call score of the fitted dose curve at least 0.9, where 1 is the maximum; inactive = score below 0.9)
Summary of the method: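 Readout: distance in um from sphere core edge to migration-area edge, derived from Hoechst nuclei density with a threshold-defined polynomial boundary. Spheres: hNPC, GW 16-19, 0.3 mm, on PDL/laminin; exposure 5 days; DMSO is baseline.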

[6] = IUF_NPC2a_radial_glia_migration_72hr: Leibniz Research Institute for Environmental Medicine (IUF) 72-hour Neural Progenitor Cell Migration Assay for Radial Glia Migration (NPC2a) (AID 2284299; active = hit-call score of the fitted dose curve at least 0.9, where 1 is the maximum; inactive = score below 0.9)
Summary of the method: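 Radial glia migration (µm, sphere core edge to migration front, four directions averaged) from brightfield images at 72 h; hNPC spheres differentiating on PDL/laminin in N2 medium, compound exposure at 7 concentrations from plating.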

[7] = IUF_NPC2b_neuronal_migration_120hr: Leibniz Research Institute for Environmental Medicine (IUF) 120-hour Neural Progenitor Cell Migration Assay for Neuron Migration (NPC2b) (AID 2284300; active = hit-call score of the fitted dose curve at least 0.9, where 1 is the maximum; inactive = score below 0.9)
Summary of the method: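 Read-out is mean distance from sphere edge to each TUBB3-positive neuron at 120 h, expressed relative to radial glia migration distance and to DMSO baseline. Single 0.3 mm human NPC spheres differentiated on laminin under continuous compound exposure.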

[8] = IUF_NPC3_neuronal_differentiation_120hr: Leibniz Research Institute for Environmental Medicine (IUF) 120-hour Neuronal Differentiation Assay (NPC3) (AID 2284301; active = hit-call score of the fitted dose curve at least 0.9, where 1 is the maximum; inactive = score below 0.9)
Summary of the method: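 hNPC spheres, PDL/laminin, DMEM/F12 3:1 + 1% N2, 37C, 5% CO2; 7 concentrations + solvent control, 5 d exposure, half-change day 3. Fix 120 h; TUBB3/Hoechst ICC, CNN neuron calling; % neurons vs nuclei, DMSO-normalized.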

[9] = IUF_NPC4_neurite_length_120hr: Leibniz Research Institute for Environmental Medicine (IUF) 120-hour Neuronal Morphology Assay for Neurite Length (NPC4) (AID 2284302; active = hit-call score of the fitted dose curve at least 0.9, where 1 is the maximum; inactive = score below 0.9)
Summary of the method: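 hNPC spheres (0.3 mm, fetal brain GW 16-19) on PDL/laminin, DMEM:F12 3:1 + 1% N2, 37C 5% CO2; 7 concs + solvent control, day 0-5, half medium change d3; fix 120 h, TUBB3 ICC, mean neurite length um vs DMSO.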

[10] = IUF_NPC5_oligodendrocyte_differentiation_120hr: Leibniz Research Institute for Environmental Medicine (IUF) 120-hour Oligodendrocyte Differentiation Assay (NPC5) (AID 2284304);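 note: primary human fetal neural progenitor spheres plated to migrate and differentiate; share of O4-positive cells among Hoechst nuclei found by CNN image analysis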
Summary of the method: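 Oligodendrocyte differentiation was scored after 120 h as the O4-positive share of Hoechst-stained nuclei across the neurosphere migration area, using a trained convolutional neural network on high-content fluorescence images. Human fetal neural progenitor spheres were dosed from day 0, normalised to DMSO.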

[11] = IUF_NPC4_neurite_area_120hr: Leibniz Research Institute for Environmental Medicine (IUF) 120-hour Neuronal Morphology Assay for Neurite Area (NPC4) (AID 2284305)
Summary of the method: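 hNPC spheres on PDL/laminin, N2 medium, 37C/5% CO2; dosed day 0, half-medium refresh day 3; fixed 120 h; TUBB3/Hoechst ICC, high-content imaging; neurite area = mean pixels per neuron (nuclei excluded); DMSO baseline, max 0.1%.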

[12] = IUF_NPC2-5_cytotoxicity_72hr: Cytotoxicity Assessment at 72 hours in the Leibniz Research Institute for Environmental Medicine (IUF) Neural Progenitor Cell Migration and Differentiation Assay for Cytotoxicity (NPC2-5) (AID 2284306);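 note: LDH release into supernatant measured by resorufin fluorescence marking membrane damage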
Summary of the method: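 hNPC spheres (0.3 mm), PDL/laminin, DMEM/F12 3:1 + 1% N2; cpd from d0, 7 concs + SC, DMSO max 0.1%; half-medium refresh d3. Readout: supernatant LDH via resorufin fluorescence (RFU), 72 h; gain-of-signal fit.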

[13] = IUF_NPC2-5_cytotoxicity_120hr: Cytotoxicity Assessment at 120 hours in the Leibniz Research Institute for Environmental Medicine (IUF) Neural Progenitor Cell Migration and Differentiation Assay (NPC2-5) (AID 2284307)
Summary of the method: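 Sphere plating starts differentiation and exposure together at day 0. Compound solution is half-replaced on day 3. At 120 h, medium supernatant is taken for an LDH membrane-integrity read based on resazurin reduction to resorufin fluorescence.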

[14] = IUF_NPC2-5_cell_number_120hr: Cell Number Assessment at 120 hours in the Leibniz Research Institute for Environmental Medicine (IUF) Neural Progenitor Cell Migration and Differentiation Assay (NPC2-5) (AID 2284308; active = hit-call score of the fitted dose curve at least 0.9, where 1 is the maximum; inactive = score below 0.9;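 note: count of Hoechst-stained nuclei in migration zone around plated human neural progenitor spheres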)
Summary of the method: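 hNPC spheres, one per well, PDL/laminin, N2 medium, 37C, 5% CO2. Dosing day 0 → half-medium change with fresh compound day 3 → fix 120 h. Readout: Hoechst+ nuclei count, migration area; 7 concentrations plus solvent control.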

[15] = IUF_NPC2-5_viability_120hr: Viability Assessment at 120 hours in the Leibniz Research Institute for Environmental Medicine (IUF) Neural Progenitor Cell Migration and Differentiation Assay (NPC2-5) (AID 2284312; active = hit-call score of the fitted dose curve at least 0.9, where 1 is the maximum; inactive = score below 0.9)
Summary of the method: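 Human fetal neural progenitor spheres (0.3 mm) plated on poly-D-lysine/laminin in N2 differentiation medium, exposed 120 h with half-medium refresh at day 3. Viability by alamar blue resazurin fluorescence; 7 concentrations, DMSO max 0.1%.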

[16] = TAMU_PeakParms_SingleDonor1434_Asystole: Texas A&M University (TAMU) 1.5-hr Human Induced Pluripotent Stem Cell (iPSC)-derived Cardiomyocytes Calcium (Ca+2) Flux Assay for Cardiotoxicity: Asystole (quiescence of beating) (AID 2284328)
Summary of the method: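 Donor 1434 iPSC-cardiomyocytes exposed 90 min at 37C, 5% CO2, to 0.2, 1, 10 and 100 uM in 0.5% DMSO. Ca2+ dye fluorescence gave average peak frequency; POD is EC95, a 95% beat-rate drop versus controls.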

[17] = IUF_NPC1_cytotoxicity_72hr: Cytotoxicity Assessment at 72 hours in the Leibniz Research Institute for Environmental Medicine (IUF) Neural Progenitor Cell Proliferation Assay (NPC1) (AID 2284332);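 note: rising LDH signal means more cytotoxicity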
Summary of the method: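 Cytotoxicity by LDH membrane-integrity assay on medium supernatants, fluorescence via resazurin reduction, after 3-day single exposure of primary hNPC spheres at 37C, pH 7.2-7.6 with growth factors. Fitted upward against baseline.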

[18] = tested on: SERPINA7 (gene 6906); assay: CCTE_GLTED_hTBG: CCTE's human Thyroxine-binding Globulin (TBG) Inhibition Assay, Great Lakes Toxicology and Ecology Division (GLTED) Lab (AID 2284343);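 note: active chemicals lower fluorescence versus DMSO baseline by displacing probe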
Summary of the method: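 Cell-free displacement of the fluorescent probe ANSA from human thyroxine-binding globulin after 2 h exposure. Read-out at ex 380/em 475 nm; DMSO baseline.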

[19] = target: Cytochrome P450 2C19 (Homo sapiens) (UniProt P33261); assay: NVS_ADME_hCYP2C19: NovaScreen (NVS) CYP450-related Enzyme Activity (ADME) Assay for human CYP2C19 (AID 2283113);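 for AC50: potency for inhibition seen as loss of fluorescent signal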
Summary of the method: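 Fluorescence intensity was measured 1 hour after chemicals were added to insect-cell-derived recombinant CYP2C19 with fluorogenic substrate. Decreased signal versus acetonitrile control was taken as reduced enzyme activity; initial testing used 10 uM in duplicate.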

[20] = target: human Retinoic Acid Receptor beta (RARb), RARB (gene 5915) (UniProt P10826); assay: ATG_RARb_TRANS: Attagene TRANS-FACTORIAL HepG2 Assay for human Retinoic Acid Receptor beta (AID 2283004)
Sequence of human Retinoic Acid Receptor beta (RARb), RARB (gene 5915) (P10826 whole entry, looked up): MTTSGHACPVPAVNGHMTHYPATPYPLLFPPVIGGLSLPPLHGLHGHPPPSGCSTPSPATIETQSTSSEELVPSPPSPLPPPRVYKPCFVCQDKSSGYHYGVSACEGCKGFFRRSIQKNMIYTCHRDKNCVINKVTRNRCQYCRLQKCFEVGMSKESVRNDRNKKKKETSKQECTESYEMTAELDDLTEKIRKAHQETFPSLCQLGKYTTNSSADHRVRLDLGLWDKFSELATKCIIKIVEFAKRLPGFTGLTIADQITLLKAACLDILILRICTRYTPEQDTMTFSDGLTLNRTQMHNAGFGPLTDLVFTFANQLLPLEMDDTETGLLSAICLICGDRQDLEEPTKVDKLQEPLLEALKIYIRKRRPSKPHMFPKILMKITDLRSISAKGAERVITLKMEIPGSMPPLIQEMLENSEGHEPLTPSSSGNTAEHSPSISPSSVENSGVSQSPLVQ
Summary of the method: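 Transient transfection of HepG2 with multiple reporter units → chemical dosing, 24 h → total RNA isolation → RT with oligo(dT) → reporter-specific PCR, 6-FAM primer extension, HpaI digest → capillary electrophoresis. Positive direction vs DMSO control.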

Measured: AC50

Cc1ccc(OP(=O)(Oc2ccc(C)cc2)Oc2ccc(C)cc2)cc1 (tested in a mixture with another compound)
active: [2] 25.6 µM | [3] 24 µM | [16] 7.7 µM | [18] 1.03 µM
not listed: [19] | [20]
inactive: all other assays above

CC1(C)[C@H](C(=O)O[C@H](C#N)c2cccc(Oc3ccccc3)c2)[C@@H]1C=C(Br)Br
active: [19] 0.134 µM | [3] 23.9 µM | [5] 0.0654 µM | [6] 0.67 µM | [10] 0.729 µM | [12] 3.53 µM | [14] 0.461 µM
inactive: [19] | [1] | [2] | [4] | [7] | [8] | [9] | [11] | [13] | [15] | [16] | [17]

CCOC(=O)COc1ccc(Cl)cc1Cl
inactive: [20]
active: [18] 24.6 µM

O=C(NC(=O)c1c(F)cccc1F)Nc1ccc(Oc2ccc(C(F)(F)F)cc2Cl)cc1F
inactive: [20]
